The record followed here is PubChem BioAssay (Tox21).

Records with an inconclusive call do not appear. Entries that show only a call come without a potency. Values without a mark were called inactive. Active and inactive are the calls of the source. Unless noted, calls follow the shape of the dose curve; as a rule, active = well fitted cell-killing curve with a large enough effect in the repeat runs; inconclusive = weak or mixed curves, or effect the other way; inactive = no such curve, though single readings can be large or run the other way.

Chain of Progesterone receptor (Homo sapiens) (P06401 whole entry, looked up): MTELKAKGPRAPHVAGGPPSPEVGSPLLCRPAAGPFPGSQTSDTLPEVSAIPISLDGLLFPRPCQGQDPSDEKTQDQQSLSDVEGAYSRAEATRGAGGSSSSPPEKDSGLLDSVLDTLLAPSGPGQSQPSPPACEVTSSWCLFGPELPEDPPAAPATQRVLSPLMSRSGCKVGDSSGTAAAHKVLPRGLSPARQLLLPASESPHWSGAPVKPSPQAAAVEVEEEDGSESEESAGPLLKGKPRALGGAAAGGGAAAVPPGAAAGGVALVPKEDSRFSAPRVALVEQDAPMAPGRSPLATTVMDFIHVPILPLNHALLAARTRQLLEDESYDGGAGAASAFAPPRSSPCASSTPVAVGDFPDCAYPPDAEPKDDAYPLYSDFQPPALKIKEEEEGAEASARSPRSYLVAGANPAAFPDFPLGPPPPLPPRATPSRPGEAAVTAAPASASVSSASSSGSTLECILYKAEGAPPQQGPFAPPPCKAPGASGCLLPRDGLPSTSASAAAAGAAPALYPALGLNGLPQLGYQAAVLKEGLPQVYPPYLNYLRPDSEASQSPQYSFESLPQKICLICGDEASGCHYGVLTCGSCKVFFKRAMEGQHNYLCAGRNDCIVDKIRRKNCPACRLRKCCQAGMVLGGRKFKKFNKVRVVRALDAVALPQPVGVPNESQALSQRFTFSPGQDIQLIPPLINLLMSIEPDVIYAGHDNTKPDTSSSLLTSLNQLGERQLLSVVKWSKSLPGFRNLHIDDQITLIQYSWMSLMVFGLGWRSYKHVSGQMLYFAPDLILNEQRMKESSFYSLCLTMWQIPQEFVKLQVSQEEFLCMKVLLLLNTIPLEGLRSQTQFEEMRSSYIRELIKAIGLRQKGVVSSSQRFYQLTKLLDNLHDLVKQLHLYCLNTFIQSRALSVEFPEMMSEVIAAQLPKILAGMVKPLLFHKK

Test system in the first assay: not listed separately
The assay can be described thus: qHTS assay to identify small molecule agonists of the estrogen receptor alpha (ER-alpha) signaling pathway in the presence of an antagonist - cell viability counter screen (AID 1259386). Also: nearly all actives have a fitted effect of over 30% in size. The note with it: VM7Luc4E2 viability, CellTiter-Fluor fluorescence, 22 h; series mostly up to 92.4 µM. The method, boiled down: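 Compounds tested at 15 concentrations for 22 h at 37C alongside 10.0nM (final) ICI-182,780 antagonist, in VM7Luc4E2 cells grown in phenol red-free, charcoal-stripped medium. Viability read by CellTiter-Fluor fluorescence after 1 h reagent incubation.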
In general terms: In qHTS, concentration-response curves come from the screen itself.
For the compound `CN1CCC(=C2c3ccccc3CC(=O)c3sccc32)CC1`, the Potency result was “inactive”.
As for `OC[C@]1(O)OC[C@@H](O)[C@H](O)[C@@H]1O`, the Potency result is “inactive”.
On the same count and under the same terms, the entry for `CCCCC/C=C\CCC=O` is “inactive”; for `CCCC(=O)O[C@]1(C(=O)CO)CC[C@H]2[C@@H]3CCC4=CC(=O)CC[C@]4(C)[C@H]3[C@@H](O)C[C@@]21C` it is “inactive”.
The same measure, in the same setting: the same measure for `COC(=O)CCSCCC(=O)OC`: “inactive”; for `CC(=O)c1ccccc1O`: “inactive”.
Still for that read-out and setting: the entry for `CC(NC(CCc1ccccc1)C(=O)O)C(=O)N1C(=O)N(C)CC1C(=O)O` (stereo not drawn) is “inactive”; for `NC(=O)c1ccc(N)cc1` it is “inactive”.
Regarding `CC(C)OC(=O)c1ccccc1`, the Potency result is “inactive”.
The same measure, in the same setting: the entry for `Nc1c2c(nc3ccccc13)CCCC2O` (stereo not drawn) is “inactive”; for `CCCCCCCCCCCCCCCCC` it is “inactive”.
Still for that read-out and setting: the same measure for `COC(=O)CC(C)=O`: “inactive”; for `COc1ccc2c(c1)c(CC(=O)OCC(=O)O)c(C)n2C(=O)c1ccc(Cl)cc1`: “inactive”.
Still for that read-out and setting: the entry for `CCN1CCC[C@H]1CNC(=O)c1c(O)c(Cl)cc(Cl)c1OC` is “inactive”; for `O=C(O)c1ccccc1OP(=O)(O)O` it is “inactive”; for `CCOC(C)(C)C` it is “inactive”.
As to `Nc1nc2c(ncn2COC(CO)CO)c(=O)[nH]1`, the Potency result was “inactive”.
For the compound `CCCCCCCCCCCCCC=O`, the activity change, negative = cytotoxicity was 2.15% [at 8.39 µM].
`c1cnc(N2CCN(Cc3ccc4c(c3)OCO4)CC2)nc1`: the Potency result is “inactive”.
On the same count and under the same terms, the same measure for `CC/C=C\CC/C=C/C(OCC)OCC`: “inactive”.
The same measure, in the same setting: the entry for `NCCc1cnc[nH]1` is “inactive”; for `CCC(=O)OC(C)c1ccccc1` (stereo not drawn) it is “inactive”.
The same measure, in the same setting: the entry for `COc1c(N2C[C@@H]3CCCN[C@@H]3C2)c(F)cc2c(=O)c(C(=O)O)cn(C3CC3)c12` is “inactive”.
Take `O=S(O)CO`: the Potency entry is “inactive”.
On the same count and under the same terms, the same measure for `O=c1n(CCO)c(=O)n(CCO)c(=O)n1CCO`: “inactive”.
`CCCCOCCOCCOCCCC`: the Potency entry is “inactive”.
The same measure, in the same setting: the same measure for `CO[C@]12C[C@@H](COC(=O)c3cncc(Br)c3)CN(C)[C@@H]1Cc1cn(C)c3cccc2c13`: “inactive”.
Consider `CCc1ccc(O)c(OC)c1`, for which the Potency result is “inactive”.
On the same count and under the same terms, the entry for `CCCCCCCCS(=O)(=O)Cl` is “inactive”; for `CCO[Si](CCC1CCC2OC2C1)(OCC)OCC` (stereo not drawn) it is “inactive”.
Same read-out and setting: the same measure for `NC(=O)c1ccc([N+](=O)[O-])cc1`: “inactive”; for `CS(=O)(=O)O`: “inactive”.
On the same count and under the same terms, the same measure for `O=C(O)CCCc1ccccc1`: “inactive”; for `O=Cc1cccc([N+](=O)[O-])c1`: “inactive”.
Turning to `N=c1nc(N2CCCCC2)cc(N)n1O`, the Potency entry is “inactive”.

The next assay concerns the target Progesterone receptor (Homo sapiens) (UniProt P06401). The experiment in a line: qHTS assay to identify small molecule agonists of the progesterone receptor (PR) signaling pathway (AID 1346784; calls by dose curve; also: nearly all actives have a fitted effect of over 30% in size; also: potency is read from the fitted curve at half-maximal effect). The note with it: PR-UAS-bla HEK293T, beta-lactamase FRET ratio, 16 h; series mostly up to 92.4 µM. The method, boiled down: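 Compounds were tested for PR agonism in HEK 293T cells bearing a beta-lactamase gene under UAS control. Treatment lasted 16 hr at 37C; signal came from fluorescence of a FRET substrate.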
Turning to `CN1CCC(=C2c3ccccc3CC(=O)c3sccc32)CC1`, the Potency result is “inactive”.
Same read-out and setting: the same measure for `OC[C@]1(O)OC[C@@H](O)[C@H](O)[C@@H]1O`: “inactive”.
Still for that read-out and setting: the same measure for `CCCCC/C=C\CCC=O`: “inactive”.
On the same count and under the same terms, the figure for `CCCC(=O)O[C@]1(C(=O)CO)CC[C@H]2[C@@H]3CCC4=CC(=O)CC[C@]4(C)[C@H]3[C@@H](O)C[C@@]21C` is 841 nM (active); for `COC(=O)CCSCCC(=O)OC` it is “inactive”.
On to `CC(NC(CCc1ccccc1)C(=O)O)C(=O)N1C(=O)N(C)CC1C(=O)O` (stereo not drawn), for which the Potency entry is “inactive”.
On the same count and under the same terms, the same measure for `NC(=O)c1ccc(N)cc1`: “inactive”.
With `CC(C)OC(=O)c1ccccc1`, the Potency entry is “inactive”.
Same read-out and setting: the same measure for `Nc1c2c(nc3ccccc13)CCCC2O` (stereo not drawn): “inactive”; for `COC(=O)CC(C)=O`: “inactive”; for `COc1ccc2c(c1)c(CC(=O)OCC(=O)O)c(C)n2C(=O)c1ccc(Cl)cc1`: “inactive”.
Still for that read-out and setting: the entry for `CCN1CCC[C@H]1CNC(=O)c1c(O)c(Cl)cc(Cl)c1OC` is “inactive”.
The same measure, in the same setting: the entry for `O=C(O)c1ccccc1OP(=O)(O)O` is “inactive”; for `CCOC(C)(C)C` it is “inactive”; for `Nc1nc2c(ncn2COC(CO)CO)c(=O)[nH]1` it is “inactive”.
Turning to `CCCCCCCCCCCCCC=O`, the activation is -0.302% [at 8.39 µM].
Regarding `c1cnc(N2CCN(Cc3ccc4c(c3)OCO4)CC2)nc1`, the Potency result was “inactive”.
Still for that read-out and setting: the same measure for `CC/C=C\CC/C=C/C(OCC)OCC`: “inactive”; for `NCCc1cnc[nH]1`: “inactive”; for `CCC(=O)OC(C)c1ccccc1` (stereo not drawn): “inactive”.
The same measure, in the same setting: the same measure for `COc1c(N2C[C@@H]3CCCN[C@@H]3C2)c(F)cc2c(=O)c(C(=O)O)cn(C3CC3)c12`: “inactive”; for `O=S(O)CO`: “inactive”.
In the case of `O=c1n(CCO)c(=O)n(CCO)c(=O)n1CCO`, the Potency result is “inactive”.
As for `CCCCOCCOCCOCCCC`, the Potency result is “inactive”.
Take `CO[C@]12C[C@@H](COC(=O)c3cncc(Br)c3)CN(C)[C@@H]1Cc1cn(C)c3cccc2c13`: the Potency entry is “inactive”.
For `CCc1ccc(O)c(OC)c1`, the Potency result was “inactive”.
Same read-out and setting: the same measure for `CCO[Si](CCC1CCC2OC2C1)(OCC)OCC` (stereo not drawn): “inactive”; for `NC(=O)c1ccc([N+](=O)[O-])cc1`: “inactive”.
For the compound `CS(=O)(=O)O`, the Potency result is “inactive”.
In the case of `O=C(O)CCCc1ccccc1`, the Potency entry was “inactive”.
`O=Cc1cccc([N+](=O)[O-])c1`: the Potency result was “inactive”.
Same read-out and setting: the entry for `N=c1nc(N2CCCCC2)cc(N)n1O` is “inactive”.

Another assay shares this target. The experiment in a line: qHTS assay to identify small molecule antagonists of the progesterone receptor (PR) signaling pathway (AID 1346795; active = well fitted inhibition curve with a large enough effect in the signal ratio in the repeat runs, not every such curve was filed as active; the % refers to the signal ratio). The note with it: PR-UAS-bla HEK293T, beta-lactamase FRET ratio, 16 h; series mostly up to 42.5 µM. The method, boiled down:
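In HEK293T cells bearing the PR-UAS-bla reporter, compound effects on promegestone-driven (1 nM) beta-lactamase expression are assessed after 16 hr using a fluorescent FRET substrate incubated 2 hr at room temperature.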
Regarding `CCCCC/C=C\CCC=O`, the Potency result was “inactive”.
The same measure, in the same setting: the entry for `CCCC(=O)O[C@]1(C(=O)CO)CC[C@H]2[C@@H]3CCC4=CC(=O)CC[C@]4(C)[C@H]3[C@@H](O)C[C@@]21C` is “inactive”; for `CC(=O)c1ccccc1O` it is “inactive”.
As for `CCCCCCCCCCCCCCCCC`, the Potency result is “inactive”.
Turning to `O=C(O)c1ccccc1OP(=O)(O)O`, the Potency entry is “inactive”.
On to `COc1c(N2C[C@@H]3CCCN[C@@H]3C2)c(F)cc2c(=O)c(C(=O)O)cn(C3CC3)c12`, for which the Potency result is “inactive”.
For `O=c1n(CCO)c(=O)n(CCO)c(=O)n1CCO`, the Potency entry is “inactive”.
Take `CO[C@]12C[C@@H](COC(=O)c3cncc(Br)c3)CN(C)[C@@H]1Cc1cn(C)c3cccc2c13`: the Potency entry is “inactive”.
Still for that read-out and setting: the same measure for `CCCCCCCCS(=O)(=O)Cl`: “inactive”; for `O=C(O)CCCc1ccccc1`: “inactive”.
In the case of `O=Cc1cccc([N+](=O)[O-])c1`, the Potency entry was “inactive”.
